# MITF TRPM1 HTS: activators of MITF-driven TRPM1 promoter activity in SK-MEL-5 cells; SK-MEL-5 TRPM1-promoter luciferase, 24 h; % of positive control, neutral wells = 0; activation, % at 12.5 µM; 300,000 compounds, 0.75% hits; AID 588334;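 active = mean activation of at least 80% with every replicate also reaching 80%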
# Wnt act: activators of Wnt/beta-catenin signaling. 300,000 compounds, 1.2% hits. Wnt/beta-catenin reporter cell assay, activator, plate reader. activation, % at 9.35 µM; in the data active = activation above about 30%, passing the limit was not always enough
# esBAF inh: SWI/SNF esBAF complex inhibition | AID 602393 | reporter increase, % at 12.5 µM | 350,000 compounds, 2% hits | mouse ES cells, Bmi1-luciferase knock-in reporter, 24 h; 100% = twice the neutral-well signal; in the data active = activation above about 40%;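 note: a rise in the Bmi1 reporter signal indicates esBAF inhibition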
# AHR activator: activates the human aryl hydrocarbon receptor | AHR-responsive luciferase reporter cells, luminescence | activation, % at 5 µM | 320,000 compounds, 2.5% hits; in the data active = activation above about 47%
# FXN GAA850 act: frataxin GAA850 promoter activation. activation, % at 6 µM. 360,000 compounds, 0.56% hits. AID 540364. HEK293 lucGAA850 FXN promoter luciferase reporter, 24 h; percent of 10 µM SAHA response;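 active = activation above the average of all compounds screened plus 3 SD, cutoff fixed separately per campaign, cut at about 7.5% in these data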
# GAA30 counter: GAA30 FXN promoter activation counter-screen. shares compounds with FXN GAA850 act. HEK293 lucGAA30 FXN promoter luciferase, 24 h; DMSO = 0%, 5 µM ipriflavone = 100%. activation, % at 6 µM. 1,900 compounds, 66% hits;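 active = mean activation above the mean of solvent-only control wells plus 3 SD, cut at about 22% in these data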;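 note: counterscreen of GAA850 promoter hits where activity marks nonselective or luminescence artifacts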
# FXN GAA850 conf: confirmation of GAA850 frataxin (FXN) promoter activators | shares compounds with FXN GAA850 act | HEK293 lucGAA850 FXN promoter luciferase reporter, 24 h; 100% = activation by SAHA | activation, % at 6 µM | 1,900 compounds, 86% hits | AID 588351;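 active = mean activation above a set limit taken from the primary screen, cut at about 8% in these data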
# Numbers stand for hits; . = inactive; / = no result shown. Sampled rows, rich in hits. Any-hit rate of the full collection: about 4.2%.
SMILES,MITF TRPM1 HTS,Wnt act,esBAF inh,AHR activator,FXN GAA850 act,GAA30 counter,FXN GAA850 conf
O=C(COc1ccccc1Cl)NC(=O)NC1CCCCC1,.,.,.,.,.,/,/
C[C@@H]1CN([C@@H](C)CO)C(=O)c2cc(-c3ccncc3)cnc2O[C@H]1CN(C)C(=O)Cc1cccnc1,/,/,.,/,/,/,/
Cc1ccc(NC(=O)C(NC2CCCc3ccccc32)c2ccccc2)c([N+](=O)[O-])c1 (stereo unspecified),.,.,.,.,9.6,.,17.1
C[C@H]1CN([C@@H](C)CO)C(=O)c2cc(C3=CCCC3)cnc2O[C@@H]1CN(C)Cc1cccc(F)c1,/,/,.,/,/,/,/
CCN1C(=O)[C@H]2[C@@H](c3ccc(C)cc3)N3C(=O)N(c4cccc(Br)c4)C(=O)[C@@]3(CC(C)C)[C@H]2C1=O,.,.,.,.,16,22,11
COC(=O)[C@@]1(C)[C@H]2C(=O)N(Cc3ccccc3)C(=O)[C@H]2[C@H]2CN=C(SCc3ccc(C)cc3)N21,.,.,.,/,10,32,12
CCCNC(=O)Nc1ccc2c(c1)OC[C@@H](C)N(CCC)C[C@H](C)[C@H](OC)CN(C)C2=O,/,/,.,/,/,/,/
Fc1ccc(Nc2ccnc(Nc3ccc(F)cc3)n2)cc1,.,.,/,.,8.4,107,34
COc1cccc(N=Nc2ccc(O)c3ncccc23)c1,.,.,.,.,9.6,.,.
Cc1nn(Cc2ccccc2)c(C)c1NC(=O)CCCn1nc(C)c([N+](=O)[O-])c1C,.,.,/,.,8.4,.,.
CNC[C@H]1Oc2ccc(NC(=O)Nc3ccc(C(F)(F)F)cc3)cc2CC(=O)N([C@H](C)CO)C[C@@H]1C,/,/,.,/,/,/,/
CN1C[C@@H]2[C@H](c3ccccc31)[C@@H](CO)N2Cc1ccccc1,/,/,.,/,/,/,/
Cc1cccc(/C=N/NC(=O)c2cccc([N+](=O)[O-])c2)n1,.,/,/,.,12.2,.,11.4
C[C@H](CO)N1C[C@H](C)[C@H](CN(C)S(=O)(=O)c2ccc(Cl)cc2)Oc2c(NS(=O)(=O)c3cccs3)cccc2C1=O,/,/,.,/,/,/,/
O=C(Nc1ncc(Cc2cccc(Cl)c2)s1)C1CCCO1 (stereo unspecified),96.7,/,/,.,8.2,86.6,27.6
CCOCCCNC(=O)/C(C#N)=C/c1ccc([N+](=O)[O-])o1,.,.,.,.,11,.,.
O=[N+]([O-])c1ccc(S(=O)(=O)c2cccc(C(F)(F)F)c2)nc1,/,/,/,.,14.0,.,.
Cc1ccc(S(=O)(=O)N(C)C[C@@H]2OCCCC[C@H](C)Oc3ccc(NS(=O)(=O)c4cn(C)cn4)cc3C(=O)N([C@H](C)CO)C[C@H]2C)cc1,/,/,.,/,/,/,/
COc1ccccc1CN(Cc1cc2c(C)ccc(C)c2[nH]c1=O)Cc1nnnn1Cc1ccco1,.,/,.,.,8.8,.,10.5
CCCOC(=O)c1c(N)sc(C(=O)OCC)c1C,.,/,/,.,14.3,64.1,24.8
Oc1ccc(-c2csc(-c3ccccc3)n2)cc1O,.,.,60,.,8.8,41,34
C[C@@H]1CN([C@H](C)CO)C(=O)Cc2cc(NS(=O)(=O)c3cn(C)cn3)ccc2O[C@H]1CN(C)S(=O)(=O)c1cccs1,/,/,.,/,/,/,/
CCOC(=O)C(C)Oc1cccc2c(=O)n(CC(=O)Nc3ccc4c(c3)OCCO4)ccc12 (stereo unspecified),.,.,.,.,11.4,.,.
Oc1ccc(-c2csc(Nc3ncccn3)n2)cc1O,.,.,/,/,16,108,45
Cc1[nH]c(C(=O)N/N=C/c2ccc(C(=O)O)cc2)c(C)c1C(=O)N/N=C/c1ccc(C(=O)O)cc1,.,.,.,.,.,/,/
CN1CCN(C(=O)C[C@@H]2C[C@@H]3c4cc(NC(=O)Nc5ccc(F)cc5)ccc4O[C@@H]3[C@H](CO)O2)CC1,/,/,.,/,/,/,/
Cc1ccc(Nc2cc(C)nc(NCc3ccccc3)n2)cc1,.,.,/,.,13,.,15
CCOC(=O)C1=C(Nc2ccccc2)OCC1=O,.,/,.,.,.,/,/
CCN1C(=O)[C@H]2[C@H]3CN=C(SCc4ccc(Cl)cc4)N3[C@@](CC)(C(=O)OC)[C@H]2C1=O,.,.,.,/,11,23,9.2
C[C@@H]1CN([C@@H](C)CO)C(=O)c2cc(NC(=O)Nc3ccccc3)ccc2O[C@@H](C)CCCCO[C@@H]1CN(C)S(=O)(=O)c1cn(C)cn1,/,/,.,/,/,/,/
